# Test results: PubChem BioAssay AID1347426 (Functional Genomics Laboratory (NCATS/FGL), 2020)
# Out of some 31,000 sequences screened, about 1,400 (4.5%) were called active. The entries come from a sample that favours actives as a whole. Unmarked numbers belong to inactive results.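 The calls were made as follows: active = median seed-adjusted z-score above 1 or below -1; inactive = the rest.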
# Experiment: Novel Modifiers of Survival Motor Neuron (SMN) Protein: Gene Identification via Genome-wide siRNA Screen;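 also: luminescence tracks full-length SMN protein made from the SMN2 reporter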
# Conditions: HEK293T SMN2-luciferase reporter, siRNA knockdown, 72 h; actives lie on both sides
# In short: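 HEK293T cells stably expressing an SMN2 splicing/cDNA-luciferase reporter were reverse-transfected with a druggable-genome siRNA library and read by luminescence at 72 hours; hits defined by MAD score above 1.0 or below -1.0.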
row,Sequence,median seed-adjusted z-score
1,CCAUAUGAGUCCUAUGAGATT against SMURF1,-1.4 (active)
2,GGACGUGACUUACAUAGUUTT against PRLR,0.394
3,GCCUCAGUGUUAUUCGAUATT against MAP1B,0.139
4,CCUACUACCUCAAACACCATT against SYVN1,-1.41 (active)
5,CCACACUUUUGGUCUUUAATT against PGDS,0.02
6,CAAGAUAUAUAUACGCCUATT against NPY1R,0.76
7,GGACCUUGGAUUAUCUGAATT against YME1L1,0.131
8,UGAAGAUGAGGGACCCUAATT against LOXL4,-0.591
9,GUAUCUAAGAGAUAUGGAATT against ORC5L,-0.126
10,CAGUGCUCAUGGAACUCUUTT against HMGCS2,-0.465
11,GCUAAGAGCUUCGUGCUGATT against LGALS1,0.033
12,GCACUCUGAAGAUCGAAUATT against HNRNPL,1.04 (active)
13,UCCUUGUUGUGGACAGGGATT against SPINK4,-0.0134
14,GGAUUAGUGAUUAUAUGGATT against NPAS3,-0.0316
15,GGAUACAUUAAGCUAAUAATT against PRMT3,0.00875
16,GGAUUUGCCGAAUUAACAATT against RELB,1.16 (active)
17,GGCCUUUAGUUAUAAAGGATT against TIMM8A,0.173
18,UGAAUUACCUGGACCGUUUTT against CCND2,-0.819
19,GCACCUUCGUCCUCAACUUTT against PROC,-0.228
20,CCCUCCAAAUAGCAAAUGUTT against PCOLCE2,-1.15 (active)
21,GGAUUCUAAGUACAGAGAATT against ZNF323,-0.319
22,GAGCCUGACUCAGUCUUUATT against AQP9,-0.192
23,GACUAUAACUUCCCGAAAATT against SYT11,0.29
24,GAAGCUUGAUCUAAUUAUATT against ZNF182,0
25,CAACAGAAUAUGCCGUAUATT against SNRPA1,-2.71 (active)
26,GAUAUAAAGUCAUGAAGAATT against USP30,-0.646
27,GGGACGAUAUUUUAUGCAUTT against AHRR,-0.636
28,CAGAAGACCUGGUGCCCUATT against SPI1,0.384
29,GGAUGUUUUCGAAACGCAUTT against BRDT,-0.357
30,CUACCGUAACAACCGAAAATT against SCN10A,-0.401
